A selection: hits, their analogues and other compounds. The true share with any hit is near 3.1%.
uPA generation – inhibitors of cell surface uPA generation | cell surface uPA generation assay, qHTS | Potency, µM (highest dose often 38.3 µM), inactives show at the highest dose activity change, negative = inhibition, hits mostly inhibitors | hit rate 0.31% among 330,000 | AID 540303; active = well fitted inhibition curve with a large enough effect; inconclusive = small, poorly fitted or top-dose-only effect; inactive = no such curve, though single readings can be large or run the other way; tested in mouse RAW 264.7 cells; also: potency is read from the fitted curve at half-maximal effect; % is scaled to controls: 0 for no effect and ±100 for the full control effect; nearly all actives have a fitted effect of over 55% in size
RGS4 inh – blocks human RGS4-accelerated GTP hydrolysis; Transcreener GDP fluorescence polarization, RGS4-accelerated GTP hydrolysis; Potency, µM (titrated, usually from 114 µM), without a hit: top-dose activity change, negative = inhibition, actives largely listed as inhibitors; P49798; hit rate 0.039% among 390,000; active = well fitted inhibition curve with a large enough effect; inconclusive = small, poorly fitted or top-dose-only effect; inactive = no such curve, though single readings can be large or run the other way; also: potency is read from the fitted curve at half-maximal effect; % is scaled to controls: 0 for no effect and ±100 for the full control effect; nearly all actives have a fitted effect of over 75% in size
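MLSMR compounds (23 nl, pin-transferred) preincubated 10 min at room temperature with a 500nM (2x) first reagent, then RGS4 at 900nM (2x) plus Transcreener GDP mix added; fluorescence polarization (620/688 nm) read before and after 90 min at 30 °C.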
D3 ag – agonists of human D3 dopamine receptor; D3R DiscoveRx beta-arrestin cells, luminescence, 90 min; hit rate 0.58% among 410,000; P35462; max activation, %; in the data active = max activation above about 30%; also: 0% is about no effect
Target sequence (P35462 whole entry, looked up): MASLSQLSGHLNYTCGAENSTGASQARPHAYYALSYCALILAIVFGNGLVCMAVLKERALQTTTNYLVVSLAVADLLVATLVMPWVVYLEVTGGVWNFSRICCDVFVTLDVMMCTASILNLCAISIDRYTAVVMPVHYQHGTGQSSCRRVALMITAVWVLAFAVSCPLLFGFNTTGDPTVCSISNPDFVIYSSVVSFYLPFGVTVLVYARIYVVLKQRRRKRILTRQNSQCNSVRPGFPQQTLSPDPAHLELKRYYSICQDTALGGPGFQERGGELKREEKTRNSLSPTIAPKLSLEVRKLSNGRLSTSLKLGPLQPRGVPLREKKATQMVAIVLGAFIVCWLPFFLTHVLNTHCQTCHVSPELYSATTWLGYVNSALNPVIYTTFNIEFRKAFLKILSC
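Cells at 1500/well, incubated overnight, then treated with pinned compounds (dopamine as control) for 90 min at 37 degrees C. DiscoveRx reagent added for 30 - 60 minutes at room temperature; luminescence read.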
D3 antag – D3 dopamine receptor (human) antagonism. D3R cells, DiscoveRx beta-arrestin luminescence, antagonist mode; stronger effect = lower value. max response, negative = inhibition, %. hit rate 2.5% among 360,000. AID 652054; in the data active = max response below about -50%; inconclusive = no clear call, values can overlap the other calls; also: % is scaled to controls: 0 for no effect and ±100 for the full control effect
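Cells plated overnight at 1500 cells/well, then exposed to library compounds with dopamine controls for 90 minutes at 37 degrees C. DiscoveRx reagent added for 30–60 minutes at room temperature; luminescence read, quantitative HTS format.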
* = called active by the depositor; ? = inconclusive; . = no result shown; ! = repeats disagree; [ ] = another dose, or the depositor's remark.

SMILES	uPA generation	RGS4 inh	D3 ag	D3 antag
Cc1cc(NC(=O)CSc2nc(C(C)(C)C)nc3ccccc23)no1	?	13%	-9	-1
Cc1cccc(NC(=O)c2ccc(-c3nc(CSc4ccccc4)c(C)o3)cc2)c1C	.	9%	8	.
COC(=O)c1sccc1NC(=O)Nc1ccc(C)cc1	-3%	13%	55*	-2
CC1=C(C(=O)OCCN(Cc2ccccc2)c2ccccc2)C(c2cccc([N+](=O)[O-])c2)C(P2(=O)OCC(C)(C)CO2)=C(C)N1 (configuration not stated)	.	.	-24	.
Cc1cccc2c1N(CCCOc1ccccc1)C(=O)C2=O	-2%	-45%	-10	-50*
N#C/C(=C\c1ccc(-c2ccccc2)o1)C(=O)Nn1cnnc1	2%	-48%	0	-69*
O=C(c1ccc(Br)s1)N1CCN(C/C=C/c2ccccc2)CC1	.	-3%	-50	-75*
O=C(Nc1ccc(F)cc1)Nc1nnc([C@@H]2C[C@H](O)[C@@H](CO)O2)s1	.	.	62*	-4
CC1=C(C(=O)NCc2ccccc2C)C2(CCCCC2)OC1=O	.	10%	-3	.
CC(=O)c1ccc(OCC(O)CN2CCN(Cc3ccc4c(c3)OCO4)CC2)cc1 (configuration not stated)	7%	-53%	-12	-51*!
O=C(c1ccc2c3n(nc2c1)-c1ccc(Cl)cc1CO3)N1CCOCC1	-26%	-5%	0	3
CC(C)(C)OC(=O)C[C@@H]1C/C=C\C[C@@H](CC(=O)N(CCO)Cc2ccccc2)C(=O)N2CCC[C@@H]2COC1=O	2%	-5%	35*	7
COc1cc(/C=C2\SC(=S)N(NC(=O)c3ccc(O)c(OC)c3)C2=O)ccc1O	1%	-28%	-16	-75*
O=C(NCCN1CCN(c2ccccc2)CC1)C1CCN(S(=O)(=O)c2cccc3nonc23)CC1	1%	17%	41*	-7
COc1ccccc1C(=O)N1CCC(N2CCN(c3ccccc3OC)CC2)CC1	1%	-4%	-45	-65*
COc1ccccc1N1CCN(C2CCN(C(=O)COc3ccccc3)CC2)CC1	-2%	3%	-22	-61*
CCc1nn(CC(=O)N(CC)Cc2ccccc2)c(=O)c2cc3occc3n12	.	5%	-13	.
O=C(CCCN1CCN(c2ccccc2)CC1)c1ccc(F)cc1	.	.	2	-102*
CCN(CC)c1ccc2nc3c(=O)n(C)c(=O)n(C)c3nc2c1	.	6%	-2	.
Cc1cnc(CNC(=O)c2ccc3sc([C@@H]4O[C@H](CO)[C@H](O)[C@H](O)[C@H]4O)nc3c2)cn1	.	.	-5	-50*
CC(NC(=O)c1cccc(NC(=O)c2nsc3ccccc23)c1)c1ccccc1 (configuration not stated)	.	-7%	1	.
O=C(Cc1ccc(Cl)cc1)NCC(c1cccs1)S(=O)(=O)c1ccccc1 (configuration not stated)	.	-6%	-8	.
CC(C)CNC(=S)NNC(=O)c1csc2ccccc12	9%	3%	-27	-66*
CC12CCC(=O)N1C(C(=O)Nc1nccs1)CS2 (configuration not stated)	0%	-27%	79*	8
O=C(NCc1cccc(F)c1)c1ccc(CN2CC(=O)N3CCCCC3C2=O)cc1 (configuration not stated)	.	-26%	-25	.
SMILES	uPA generation	RGS4 inh	D3 ag	D3 antag
CC(=O)C[C@@H]1OC2CCCCC2N1S(=O)(=O)c1ccc(C)cc1 (some centres not stated)	.	.	2	6
COc1ccc(OC)c(CNC(=O)c2nn(-c3ccc(OC)c(Cl)c3)c(=O)c3c2c2ccccc2n3C)c1	.	-16%	-14	.
Cc1cc(OCCOCCNC(C)C)cc(C)c1Cl	-6%	-25%	-12	-58*
COc1ccc(C(c2nnnn2Cc2cccs2)N2CCN(c3ccccc3F)CC2)cc1OC (configuration not stated)	3%	-11%	0	-81*
CCOc1ccc(-c2nnc(SCC(=O)Nc3cc(F)ccc3F)o2)cc1	.	5%	-1	.
CC(=O)Oc1ccc2c(c1)CC[C@@H]1[C@@H]2CC[C@]2(C)[C@@H](O)CC[C@@H]12	.	.	4	.
CC(=O)OC[C@@H]1CN(Cc2ccccc2)C[C@H](n2cnc3c(NCC(C)C)ncnc32)O1	.	.	-5	-22
Nc1[nH]c(=O)nc2c1ncn2C1OC(CO)C(O)C1O (configuration not stated)	.	-18%	.	.
Cc1c(CN2CCN(c3cccc(C(F)(F)F)c3)CC2)c(=O)n(-c2ccccc2)n1C	1%	-9%	3	-76*
O=C(N/N=C/c1cc([N+](=O)[O-])ccc1O)C12CC3CC(CC(C3)C1)C2	-6%	11%	-28	-93*
CCc1ccc2c(CN3CCC(C(=O)OC)CC3)cc(=O)oc2c1	0%	13%	100*	50
CC1=NN(c2nc(-c3ccc(C)cc3)cs2)C(=O)C1N=Nc1ccccc1O (configuration not stated)	-1%	10%	-13	-64*
O=C(NCCCCc1ccccc1)C1CC(c2ccccc2C(F)(F)F)=NO1 (configuration not stated)	-34%	5%	5	11

Source: PubChem BioAssay (National Center for Advancing Translational Sciences (NCATS))
